From PubChem BioAssay (Tox21)
Where “and” joins values, the source holds several entries; their conditions need not be identical. Identical values can stand only once. Records with an inconclusive call do not appear. Where a call stands in place of a potency, no number is given. A structure can be active in one record and inactive in another. Calls of active or inactive are those of the source. Calls come from the whole dose curve; as a rule, active = well fitted cell-killing curve with a large enough effect in the repeat runs; inconclusive = weak or mixed curves, or effect the other way; inactive = flat fitted curve, though single readings scatter.
Potency is the fitted concentration of half-maximal effect.

Assay: Human pregnane X receptor (PXR) small molecule agonists, qHTS cell viability counter screen (AID 1346977); note: nearly all actives have a fitted effect of over 50% in size
Conditions: PXR-Luc HepG2 viability, CellTiter-Fluor, 24 h; series mostly up to 92.4 µM
Description: U.S. Tox21 Program National Center for Advancing Translational Sciences [NCATS] NIH Chemical Genomics Center [NCGC] U.S. Environmental Protection Agency [EPA] National Institutes of Environmental Health Sciences [NIEHS] National Toxicology Program [NTP] U.S. Food and Drug Administration [FDA] Tox21 Assay Overview: The human pregnane X receptor (hPXR) regulates the expression of several drug metabolizing enzymes and induction of these proteins is a major mechanism for developing drug resistance in cancer. One such key enzyme catalyzing the drug metabolism is cytochrome P450 3A4 (CYP3A4). Changes in CYP3A4 expression affect drug metabolism, thereby reducing the therapeutic efficacy and altering toxicological response to a drug and which finally causes adverse drug interaction. To screen Tox21 libraries for compounds that activate hPXR-mediated CYP3A4 gene expression, PXR-Luc HepG2 cells were used. Also cytotoxicity of the compounds was tested in parallel by measuring the cell viability using CellTiter-Fluor assay system in the same wells.
Tox21 Assay Protocol Summary: PXR-Luc HepG2 cells were dispensed at 2,000 per well in 5uL of assay medium containing 5% charcoal-stripped FBS into white solid bottom 1536-well plates (Corning Life Sciences, Corning, NY) using a Multidrop Combi (Thermo Scientific, Waltham, MA) dispenser. The assay plates were incubated at 37 C and 5% CO2 for 5hr, and then 23nL of compounds dissolved in DMSO and positive control were transferred using a Pintool station (Wako, San Diego, CA). The assay plates were incubated at 37C and 5% CO2 for 24hr. For cytotoxicity read, after 23hr incubation at 37C, 1uL CellTiter-Fluor reagent (Promega Corporation, Madison, WI) was added to each well of the assay plates using Flying Reagent Dispenser (FRD, Aurora Discovery, San Diego, CA). After 1hr incubation at 37C and 5% CO2, the fluorescence signal was quantified using a ViewLux plate reader (PerkinElmer, Shelton, CT).
With `CCc1cc(C(C)(C)C)c(O)c(C(C)(C)C)c1` the Potency was “inactive”. With `O` the Potency was “inactive”. For `CC(C)C(=O)c1c(C(C)C)nn2ccccc12`, the Potency was “inactive”. With `C=CS(=O)(=O)O` the Potency was “inactive”. In the case of `CCCNC(C)C(=O)Nc1ccccc1C` (stereo not given), the Potency is reported as “inactive”. With `C=C(C)C(=O)O` the Potency was “inactive”. For `O=c1n(CC2CO2)c(=O)n(CC2CO2)c(=O)n1CC1CO1` (stereo not given), the Potency was 50.1 µM (active) and 54.5 µM (active). With `C=CC(=O)OCCCCCCCC` the Potency was “inactive”. In the case of `CC1=CC(=O)c2ccccc2C1=O`, the Potency is reported as 43.3 µM (active). For `NNCCc1ccccc1`, the Potency was “inactive”. With `Oc1ccc(Cl)cc1Cc1cc(Cl)ccc1O` the Potency was 35.5 µM (active) and 30.6 µM (active) and 16.8 µM (active). With `CCC(=O)/C=C/C1C(C)=CCCC1(C)C` (stereo not given) the Potency was “inactive”. With `CCCCC/C=C/CC1CC(=O)OC1=O` (stereo not given) the Potency was “inactive”. For `CC(C)CCOC(=O)c1ccc(N(C)C)cc1`, the Potency was “inactive”. In the case of `Cc1cc(OCCOCC[N+](C)(C)Cc2ccccc2)ccc1C(C)(C)CC(C)(C)C`, the Potency is reported as 54.2 µM (active). With `OCC(CO)N[C@H]1C[C@](O)(CO)[C@@H](O)[C@H](O)[C@H]1O` the Potency was “inactive”. In the case of `c1ccc2n[nH]nc2c1`, the Potency is reported as “inactive”. In the case of `O=C(O)CCc1ccccc1`, the Potency is reported as “inactive”. In the case of `OCCN1CCNCC1`, the Potency is reported as “inactive”. In the case of `COC(c1ccccc1)(c1ccccc1)[C@H](Oc1nc(C)cc(C)n1)C(=O)O`, the Potency is reported as “inactive”. In the case of `Oc1c(Cl)cc(Cl)c(Cl)c1Cc1c(O)c(Cl)cc(Cl)c1Cl`, the Potency is reported as 2.72 µM (active) and 1.72 µM (active) and 6.68 µM (active). With `CC(C)(c1ccccc1)c1ccc(Nc2ccc(C(C)(C)c3ccccc3)cc2)cc1` the Potency was “inactive”. In the case of `Nc1nc2ccccc2[nH]1`, the Potency is reported as “inactive”. For `c1ccc2c(c1)CCCC2C1=NCCN1` (stereo not given), the Potency was “inactive”. For `O=C(Cl)c1cccc(C(=O)Cl)c1`, the Potency was “inactive”. In the case of `O=C1NCC2(CCN(CCc3ccccc3)CC2)O1`, the Potency is reported as “inactive”. With `CN1C(=O)c2ccc([N+](=O)[O-])cc2C1=O` the Potency was “inactive”. With `O=S(=O)(O)c1ccc2nc(-c3ccccc3)[nH]c2c1` the Potency was “inactive”. For `OCCOCCN1CCN(C(c2ccccc2)c2ccc(Cl)cc2)CC1` (stereo not given), the Potency was 24 µM (active). With `O=C(O)CP(=O)(O)O` the Potency was “inactive”. With `c1ccc2cc3c(ccc4ccccc43)cc2c1` the Potency was “inactive”. With `CCC(CO)(CO)COCC(CC)(CO)CO` the Potency was “inactive”. With `Cc1ccnc2c1NC(=O)c1cccnc1N2C1CC1` the Potency was “inactive”. With `CCN1CCCC1CNC(=O)c1cc(S(=O)(=O)CC)c(N)cc1OC` (stereo not given) the Potency was “inactive”. For `CC(C)CCCCCCc1ccc(O)cc1`, the Potency was 50.1 µM (active). For `CC(COc1ccccc1)N(CCCl)Cc1ccccc1` (stereo not given), the Potency was “inactive”. With `NC(=Nc1ccccc1)Nc1ccccc1` the Potency was 4.86 µM (active). In the case of `O=C(O[C@@H]1Cc2c(O)cc(O)cc2O[C@@H]1c1cc(O)c(O)c(O)c1)c1cc(O)c(O)c(O)c1`, the Potency is reported as 35.5 µM (active). For `Cc1ccc(-c2cc(C(F)(F)F)nn2-c2ccc(S(N)(=O)=O)cc2)cc1`, the Potency was 60.9 µM (active) and inactive. With `CC(C)(C)c1cc(C(C)(C)C)c(O)c(C(C)(C)C)c1` the Potency was “inactive”.
